Among the data in PubChem BioAssay are composite z-score and z-score values, retold here.

Assay [1] relates to XIP peptide (Xip251-270) binding. Put plainly: small-molecule binders of XIP peptide, primary screen, biochemical, small-molecule microarray, fluorescence 635/667 nm, 0.1 µg/mL protein (AID 1182). The settings on record: fluorescent protein binding, 635 nm, higher = more signal, called active from +8 up or from −8 down.
The test system of the next assay is XIP peptide (Xip251-270). Kind of assay: small-molecule binders of XIP peptide, primary screen, biochemical, small-molecule microarray, fluorescence 635/667 nm, 0.5 µg/mL protein (AID 1183). To be noted: small-molecule microarray binding, fluorescence 635 nm; higher = more signal.
The nature of assay [2]: Plasmodium falciparum growth inhibition, primary screen, strain 3D7, DAPI fluorescence, 100 nL (AID 1184).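 Also: parasites grown inside human red blood cells in medium with human serum.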 To be noted: P. falciparum 3D7 growth, 3 d, higher = more signal.
The target in assay [3] is Homeobox protein Hox-A13 (Mus musculus) (UniProt Q62424). Kind of assay: inhibitors of HoxA13-DNA binding, primary screen, biochemical, fluorescence polarization, labeled oligonucleotide (AID 1185). To be noted: 15 min, higher = more signal, called active from +8 up or from −8 down.
Homeobox protein Hox-A13 (Mus musculus), sequence (Q62424 whole entry, looked up): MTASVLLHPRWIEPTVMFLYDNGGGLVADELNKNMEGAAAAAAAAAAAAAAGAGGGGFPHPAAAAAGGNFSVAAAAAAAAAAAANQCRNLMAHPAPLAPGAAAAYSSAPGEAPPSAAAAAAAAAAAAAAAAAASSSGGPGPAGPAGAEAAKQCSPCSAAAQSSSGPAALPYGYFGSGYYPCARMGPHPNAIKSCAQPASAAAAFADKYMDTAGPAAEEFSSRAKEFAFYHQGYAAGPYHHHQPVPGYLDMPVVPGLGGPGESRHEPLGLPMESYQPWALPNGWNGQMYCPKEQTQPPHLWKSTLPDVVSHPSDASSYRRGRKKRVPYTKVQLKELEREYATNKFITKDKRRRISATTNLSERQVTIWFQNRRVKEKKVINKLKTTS
Assay [4] can be described thus: inhibitors of hydroxyurea-induced Chk1 phosphorylation, primary screen, imaging, HeLa, phospho-Chk1 antibody, percent positive cells (AID 1186). To be noted: hydroxyurea-induced phospho-Chk1 immunofluorescence imaging, higher = more signal.
Assay [5] in a line: inhibitors of hydroxyurea-induced Chk1 phosphorylation, primary screen, imaging, HeLa, phospho-Chk1 nuclear intensity (AID 1187). To be noted: hydroxyurea-induced phospho-Chk1 immunofluorescence imaging, higher = more signal.

The source made the active and inactive calls. Unless noted, no rule for the calls is given here.

In the case of `[N-]=[N+]=Nc1ccccc1[C@H]1OC(c2ccc(OCCCO)cc2)=N[C@@]1(Cc1ccccc1)C(=O)N1CCOCC1`, the results for the composite z-score (in assay [1]; in the assay with XIP peptide (Xip251-270)) were 2.73 (inactive) and 0.816, respectively. The z-score was -2.19 in assay [2], -3.84 (inactive) in assay [3], -0.0747 (inactive) in assay [4] and 0.0969 (inactive) in assay [5].

For the compound `CCCCC(=C=CC[C@H](O)c1cccc(OCCO)c1)C[C@H](O)c1ccccn1`, the composite z-score is 0.0547 (inactive) in assay [1] and 0.661 with XIP peptide (Xip251-270). The z-score is -1.78 in assay [2], -4.75 (inactive) in assay [3], -0.949 (inactive) in assay [4] and -0.278 (inactive) in assay [5].

Turning to `O=C1O[C@H](c2ccccc2)[C@H](c2ccccc2)N2[C@H]1[C@@H](C(=O)N1CCN(c3ncccn3)CC1)[C@]1(C(=O)Nc3ccc(C#CC4=CCCCC4)cc31)[C@H]2c1ccccc1OCCO`, the composite z-score was 0.263 (inactive) in assay [1] and 0.938 in the assay with XIP peptide (Xip251-270). In addition, the z-score in assay [2] is -2.09; in assay [3], 1.87 (inactive); in assay [4], 0.28 (inactive); in assay [5] it was 0.188 (inactive).

Regarding `CC(C)CNC(=O)[C@@]1(Cc2ccccc2I)c2ccccc2C(=O)N(Cc2ccccc2C(F)(F)F)[C@H]1c1ccc(CO)cc1`, the composite z-score in assay [1] was 1.43 (inactive); in the assay on XIP peptide (Xip251-270), 0.875. Besides, the z-score is -0.538 in assay [2], -1.78 (inactive) in assay [3], 0.172 (inactive) in assay [4] and 0.345 (inactive) in assay [5].

As to `O=C(O)C1N=C(c2ccc(OCCCO)cc2)N(c2ccccc2)O1` (stereo unspecified), the composite z-score in assay [1] was 1.77 (inactive); in the assay on XIP peptide (Xip251-270), 0.852. In addition, the z-score in assay [2] is -0.112; in assay [3], -2.98 (inactive); in assay [4] it was -0.259 (inactive); in assay [5] it was -0.229 (inactive).

Turning to `NC(=O)NCC#Cc1ccc2c(c1)[C@]1(C(=O)N2)[C@H](C(=O)O)[C@H]2C(=O)O[C@H](c3ccccc3)[C@H](c3ccccc3)N2[C@@H]1c1ccc(O)cc1`, the composite z-score in assay [1] was 0.88 (inactive); in the assay with XIP peptide (Xip251-270), 0.275. In addition, the z-score in assay [2] was 0.137; in assay [3], -5.06 (inactive); in assay [4] it was 0.0315 (inactive); in assay [5] it was 0.118 (inactive).

As for `Cc1ccc(S(=O)(=O)N2C[C@@H](C(=O)O)[C@H](Sc3ccccc3)C[C@H]2c2ccccc2)cc1`, the figures for the composite z-score (in assay [1]; with XIP peptide (Xip251-270)) were 0.117 (inactive) and 0.779, respectively. Moreover, the z-score in assay [2] is -0.0652; in assay [3], -7 (inactive); in assay [4], 0.442 (inactive); in assay [5] it was 0.283 (inactive).

Consider `OB1C=CCC(CCc2ccccc2)O1` (stereo unspecified), for which the composite z-score in assay [1] was -1.15 (inactive); in the assay on XIP peptide (Xip251-270), 0.965. The z-score in assay [2] was -0.355; in assay [3], -2.13 (inactive); in assay [4] it was -0.591 (inactive); in assay [5], -0.212 (inactive).

Turning to `CC(C)=CCCC(C)=CC(O)C1C=CC2C(=O)N(c3ccccc3)C(=O)C2N1Nc1ccc(C(C)C)cc1` (stereo unspecified), the composite z-score in assay [1] is 0.365 (inactive); with XIP peptide (Xip251-270) it was 0.305. In addition, the z-score was -0.25 in assay [2], -2.82 (inactive) in assay [3], 0.342 (inactive) in assay [4] and 0.0288 (inactive) in assay [5].

Turning to `NCCCCCNC(=O)[C@H]1C[C@H]2C(=O)N[C@@H](Cc3ccccc3)C(=O)N2[C@H]1c1cccc(OCCO)c1`, the composite z-score in assay [1] is 1.51 (inactive); in the assay with XIP peptide (Xip251-270), 0.683. The z-score in assay [2] was -0.329; in assay [3], -3.23 (inactive); in assay [4], 0.0742 (inactive); in assay [5], 0.304 (inactive).

For `[N-]=[N+]=NCc1ccccc1[C@@H]1OC(c2ccc(OCCCO)cc2)=N[C@]1(CCS(=O)(=O)c1ccccc1)C(=O)N1CCOCC1`, the composite z-score was 1.06 (inactive) in assay [1] and 0.712 with XIP peptide (Xip251-270). In addition, the z-score in assay [2] is -2.36; in assay [3], -1.69 (inactive); in assay [4], -0.535 (inactive); in assay [5] it was -0.137 (inactive).

With `CCCC[C@@H]1C[C@H]1[C@@H](NC(=O)c1cccnc1)c1ccc(Cl)cc1`, the composite z-score in assay [1] is -1.19 (inactive); in the assay with XIP peptide (Xip251-270), -1.83. Moreover, the z-score in assay [2] is -0.577; in assay [3], 1.33 (inactive); in assay [4], -0.308 (inactive); in assay [5] it was -0.437 (inactive).

Consider `CC[C@@H]1C=C(C(=O)O)[C@H](c2cccc3ccccc23)N1S(=O)(=O)c1ccc(C)cc1`, for which the composite z-score in assay [1] was 0.406 (inactive); with XIP peptide (Xip251-270), 0.437. For the same compound, the z-score in assay [2] was -0.509; in assay [3], -1.85 (inactive); in assay [4] it was -1.25 (inactive); in assay [5], -1.44 (inactive).

For the compound `O=C1NC(=O)C2C1C=CC(C(O)C=Cc1ccc([N+](=O)[O-])cc1)N2Nc1ccc(Cl)cc1Cl` (stereo unspecified), the composite z-score in assay [1] was 2.22 (inactive); in the assay on XIP peptide (Xip251-270), 0.692. The z-score was -0.143 in assay [2], -5.55 (inactive) in assay [3], 0.104 (inactive) in assay [4] and -0.171 (inactive) in assay [5].

For the compound `COC(=O)[C@@]1(Cc2ccc(OC)cc2)[C@H]2c3cc(C(=O)N4CCCC4)n(CCCNc4ncc(C(F)(F)F)cc4Cl)c3C[C@H]2CN1C(=O)c1ccccc1`, the results for the composite z-score (in assay [1]; in the assay on XIP peptide (Xip251-270)) were -0.546 (inactive) and 0.736, respectively. For the same compound, the z-score was -1.41 in assay [2], -4.1 (inactive) in assay [3], 0.259 (inactive) in assay [4] and -0.101 (inactive) in assay [5].

For the compound `CCOC(=O)[C@H]1C/C=C/C[C@H](C(=O)OCC)C(=O)O[C@H]2[C@@H](OC)O[C@H](CO)[C@@H](OC(=O)c3ccc(Br)cc3)[C@@H]2OC1=O`, the composite z-score in assay [1] is 0.146 (inactive); in the assay with XIP peptide (Xip251-270), -0.103. Further, the z-score in assay [2] was -1.11; in assay [3], -1.2 (inactive); in assay [4] it was -0.0241 (inactive); in assay [5], 0.237 (inactive).
